# Test results taken from PubChem BioAssay (Tox21).
# Inconclusive results are not listed. Active and inactive are the calls of the source. Calls follow the shape of the dose curve; as a rule, active = well fitted activation curve with a large enough effect in the repeat runs; inconclusive = weak or mixed curves; inactive = flat fitted curve, though single readings scatter. Where a SMILES comes first, the peptide text is derived from it. [ ]: non-standard residue; d: D form. pGlu = O=C1CC[C@@H](C(=O)O)N1
# Assay: A CellTox Green Cytotoxicity Assay to monitor cytotoxicity in HepG2 cells - 8 hour (AID 1224890); also: nearly all actives have a fitted effect of over 45% in size
# Settings: CellTox Green fluorescence; series mostly up to 76.8 µM
# Excerpt: National Center for Advancing Translational Sciences [NCATS]
# NIH Chemical Genomics Center [NCGC]
# U.S. Environmental Protection Agency [EPA]
# National Institutes of Environmental Health Sciences [NIEHS]
# National Toxicology Program [NTP]
# Cell-based models are critical for drug discovery. Determining the natural cytotoxic effects resulting from test compounds is an essential research activity. A CellTox Green Cytotoxicity Assay to monitor cytotoxicity in real time of continues cell culture during 40 hours of the compound treatment was used to screen Tox21 10K library compounds in HepG2 cells. CellTox Green Cytotoxicity Assay is a nonlytic, homogeneous, biofluorescent method to measure cytotoxicity in cell culture after experimental manipulation. The assay system uses a proprietary asymmetric cyanine dye that is excluded from viable cells but preferentially stains the dead cell's DNA. […] Viable cells produce no appreciable increases in fluorescence. Therefore, the fluorescence signal produced by the binding interaction with dead cell DNA is proportional to cytotoxicity.
# The mixture of HepG2 cell suspension and reagents were dispensed at 600cells/6 ul/well in 1536-well tissue culture treated black solid bottom plates using a Multidrop dispenser. After the assay plates were incubated at a 37 C/5% CO2 incubator for 5 hours, 23 nL of compounds dissolved in DMSO, positive and negative controls was transferred to the assay plate by a pintool work station. The plates were incubated at 37 C for 40 hours. The fluorescence intensity were measured at 0h, 8h, 16h, 24h, 32h and 40h time points using ViewLux plate reader during compound treatment.
# % is scaled to controls: 0 for no effect and ±100 for the full control effect.
SMILES,outcome,cytotoxicity increase
OCCCCCO,inactive,
Cc1c(N)c(=O)n(-c2ccccc2)n1C,inactive,
CC(CC=O)CC(C)(C)C (stereo not given),inactive,
C=C[Si](OC(C)=O)(OC(C)=O)OC(C)=O,inactive,
FB(F)F,inactive,
CC(=O)C1CCCCC1=O (stereo not given),inactive,
O=[N+]([O-])c1ccc(/C=N\O)o1,inactive,
CC(CO)(CO)[N+](=O)[O-],inactive,
O=C(O)Cc1csc(-c2ccc(Cl)cc2)n1,inactive,
N[C@H](C(=O)O)[C@@H](O)c1ccc(O)c(O)c1,inactive,
c1coc(CNc2ncnc3nc[nH]c23)c1,inactive,
C[N+](C)(CCOc1ccccc1)Cc1cccs1,inactive,
CC[N+](CC)(CC)CCOc1cccc(OCC[N+](CC)(CC)CC)c1OCC[N+](CC)(CC)CC,inactive,
O=C(O)c1cn(C2CC2)c2cc(N3CCNCC3)c(F)cc2c1=O,inactive,
CC(COc1ccccc1)NN (stereo not given),inactive,
Clc1cc(Cl)c(Cl)nc1Cl,inactive,
O=C(O)CCSCCC(=O)O,inactive,
CC(C)c1ccc2ncccc2c1,inactive,
CC(=O)OCC(=O)[C@@]1(O)[C@H](C)C[C@H]2[C@@H]3CCC4=CC(=O)C=C[C@]4(C)[C@@]3(F)[C@@H](O)C[C@@]21C,inactive,
CC(C)C(=O)OC(=O)C(C)C,inactive,

SMILES,outcome,cytotoxicity increase
CO/N=C(\C(=O)N[C@@H]1C(=O)N2C(C(=O)O)=C(CSc3nc(=O)c(O)nn3C)CS[C@H]12)c1csc(N)n1,inactive,
CC1OC1C1CCC2(C)OC2C1 (stereo not given),inactive,
CCO[Si](OCC)(OCC)c1ccccc1,inactive,
COc1cc(-c2ccc(=O)[nH]n2)ccc1OC(F)F,inactive,
CCCCc1ccc2c(n1)[C@@H](c1ccc(OC)cc1C[C@H](C)C(=O)O)[C@H](C(=O)O)[C@H]2c1ccc2c(c1)OCO2,inactive,
O=C(O)CCCC[P+](c1ccccc1)(c1ccccc1)c1ccccc1,inactive,
CCOC(=O)COC(=O)c1ccccc1C(=O)OCC,inactive,
CC[N+](CC)(CC(=O)Nc1c(C)cccc1C)Cc1ccccc1 (tested in a mixture with another compound),inactive,
CCOC(=O)C(=O)CCCCCCl,inactive,
CCOC(=O)COc1cc(-n2ncc(C(F)(F)F)c(C)c2=O)c(F)cc1Cl,inactive,
CC/C=C\CCOC(C)OCC (stereo not given),inactive,
C=C(C)C(=O)OCC1CCCO1 (stereo not given),inactive,
CCCCOCCOC(=O)COc1cc(Cl)c(Cl)cc1Cl,inactive,
CCOC(=O)C1=NOC(c2ccccc2)(c2ccccc2)C1,inactive,
CCNC(=O)[C@@H]1CCCN1C(=O)[C@H](CCCN=C(N)N)NC(=O)[C@H](CC(C)C)NC(=O)CNC(=O)[C@H](Cc1ccc(O)cc1)NC(=O)[C@H](CO)NC(=O)[C@H](Cc1c[nH]c2ccccc12)NC(=O)[C@H](Cc1cnc[nH]1)NC(=O)[C@@H]1CCC(=O)N1 ([pGlu]HWSYGLRP-NHEt),inactive,
CC(C)C[C@@H](N)C(=O)O,,-17.7% [at 15.8 µM] (inactive)
CC(C)(C)OC(=O)c1cccc(N)c1,inactive,
CC(=O)c1ccccc1[N+](=O)[O-],inactive,
Cc1ccc(C(=O)Nc2ccc(S(=O)(=O)O)c3cc(S(=O)(=O)O)cc(S(=O)(=O)O)c23)cc1NC(=O)c1cccc(NC(=O)Nc2cccc(C(=O)Nc3cc(C(=O)Nc4ccc(S(=O)(=O)O)c5cc(S(=O)(=O)O)cc(S(=O)(=O)O)c45)ccc3C)c2)c1,inactive,
O=C1CCCCCCCCCCCCCCO1,inactive,
